MBNL1 CUG block – qHTS Assay for Inhibitors of MBNL1-poly(CUG) RNA binding; Muscleblind-like protein 1 (Homo sapiens), Q9NR56; TR-FRET MBNL1-His/biotin-(CUG)12 binding, 665/545 ratio; Potency, µM (doses to about 57.5 µM), for the others: at the top dose activity change, negative = inhibition, most hits filed as inhibitors; actives 0.036% (n = 280,000); active means well fitted inhibition curve with a large enough effect in the signal ratio, with a control signal flat, not every such curve was filed as active; inconclusive means small, poorly fitted or top-dose-only effect, or effect the other way, or a change in a side signal; inactive means no such curve, though single readings can be large or run the other way; the % refers to the signal ratio; further: potency means the concentration at half of the fitted maximal effect; on the % scale 0 is the no-effect control and ±100 the full control effect
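Compounds (final 92 nM to 58 uM) are added to His-tagged MBNL1 and biotin-(CUG)12, then terbium anti-His antibody and streptavidin-XL665 (5 nM final). After 60 min at room temperature, the 665/545 nm ratio is read.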
TRPV1 potentiator – HTS Assay for Compounds that Act as Potentiators of the Vanilloid Receptor 1; Transient receptor potential cation channel subfamily V member 1 (Homo sapiens), Q8NER1; TRPV1-expressing cells, Fluo-8 calcium influx, capsaicin EC20 potentiation; potentiation, % at 8.33 µM; actives 0.02% (n = 320,000); in the data active means potentiation above about 80%; inconclusive means between about 30% and that limit; further: 0% is about no effect
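Cells expressing TRPV1 were dye-loaded with Fluo-8 and read kinetically: 10 s baseline, 3 min after compound (agonist portion), then 2 min after EC20 capsaicin (allosteric enhancer portion). Calcium-bound dye fluorescence at 480/520 nm.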
KCNH2 3.1 block – qHTS for Inhibitors of KCHN2 3.1: Mutant qHTS; activity change, % (tested at about 1.8 µM); Potassium voltage-gated channel subfamily H member 2, brain isoform KCNH2 3.1 (human); U2OS KCNH2 3.1, thallium flux FluxOr; stronger effect = lower value; actives 0.95% (n = 340,000); AID 720553, 2013;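 active means maximum activity change below -70%; inconclusive means maximum activity change from -70% to -50%; inactive means maximum activity change above -50%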;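 further: thallium influx rate constant from kinetic fluorescence after stimulation buffer; on the % scale 0 is the no-effect control and ±100 the full control effect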
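We transduce U2OS cells with the mutant 3.1 virus, culture them overnight, load FluxOr with Red40 quencher for 45 min, then add stimulation buffer and read kinetically for 2 min to derive a normalized rate constant.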
KCNH2 WT inh – qHTS for Inhibitors of KCHN2 3.1: Wildtype qHTS. AID 720551, 2013. activity change, % at 1.84 µM. actives 0.37% (n = 340,000). Voltage-gated inwardly rectifying potassium channel KCNH2 (Homo sapiens), Q12809. U2OS, BacMam KCNH2, thallium flux FluxOr; stronger effect = lower value;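 active means maximum activity change below -70%; inconclusive means maximum activity change between -70% and -50%; inactive means maximum activity change above -50%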; further: on the % scale 0 is the no-effect control and ±100 the full control effect
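U2OS cells were transduced with wild-type KCNH2 virus (2.03 x 10^8 / mL) for 4 h at room temperature, then cultured overnight at 37 C. Thallium flux was read with FluxOr dye. Rate constants were normalized to DMSO controls.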
TRPV1 agonist – HTS Assay for Compounds that Act as Agonists of the Vanilloid Receptor 1; TRPV1-expressing cells, Fluo-8 calcium influx, agonist mode; actives 0.19% (n = 320,000); activation, % at 8.33 µM; AID 540275, 2011; Transient receptor potential cation channel subfamily V member 1 (Homo sapiens), Q8NER1; in the data active means activation above about 80%; inconclusive means between about 30% and that limit; further: 0% is about no effect
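Cells expressing TRPV1 were dye-loaded with Fluo-8 and read kinetically: 10 s baseline, 3 min after compound (agonist portion), then 2 min after EC20 capsaicin (allosteric enhancer portion). Calcium-bound dye fluorescence at 480/520 nm.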
Numbers without * were called inactive; i = inactive; ? = inconclusive; . = no result given. Compounds with a hit are over-represented: about 1.3% of the library has one in this group of screens.

SMILES	MBNL1 CUG block	TRPV1 potentiator	KCNH2 3.1 block	KCNH2 WT inh	TRPV1 agonist
C/C(=N\Nc1cc(N2CCOCC2)nc(C)n1)c1cccc([N+](=O)[O-])c1	10%	-4	12	3	1
COc1ccc(NC(=O)CN2C(=O)NC3(CCCc4ccccc43)C2=O)c(OC)c1 (configuration not stated)	.	.	-10	-1	.
Cc1sc(N2CCN(S(=O)(=O)c3ccc4c(c3)NC(=O)CO4)CC2)nc1-c1ccccc1	2%	6	-6	-16	?
COc1ccc(S(=O)(=O)NCC(=O)N(CC(=O)NCC2CCCO2)Cc2ccccc2)cc1 (configuration not stated)	-5%	1	-3	-11	-3
Cc1ccc(C(=O)CC(=O)c2ccccc2)cc1	6%	-22	-4	-13	81*
O=C(Nc1ccccc1N1CCN(C(=O)c2ccccc2)CC1)c1cc(Br)ccc1Cl	-2%	-5	-92*	?	?
C/C(=N/NC(=O)CN1CCN(Cc2ccccc2)CC1)c1ccc([N+](=O)[O-])cc1	?	8	-79*	-11	0
CC(C)(C)c1ccc(NC(=O)N2CCCN(c3ccc([N+](=O)[O-])cn3)CC2)cc1	?	-16	-15	0	92*
Cc1ccc(S(=O)(=O)N2CCN(C(=O)COC(=O)COc3ccc(Cl)cc3)CC2)c(C)c1	.	.	-9	18	.
CCOC(=O)N1CCN(Cc2nc(N)nc(Nc3ccc(Oc4ccccc4)cc3)n2)CC1	-10%	19	-89*	-32	-2
CCOC(=O)c1c(NC(=O)c2cc3n(n2)C(C(F)(F)F)CC(c2cccs2)N3)sc(C)c1C (configuration not stated)	2%	20	-78*	-4	1
CC(=O)c1cccc(CN2CCC(C(=O)Nc3ccc(Oc4cccnc4)cc3)CC2)c1	-7%	-9	.	26	5
Cc1ccccc1C(=O)NC1CCN(C(=O)Nc2ccccc2Cl)CC1	-1%	-16	5	2	-1
N#CC(C#N)=C1C=C2C=C(N3CCCCCC3)CCC2CC1 (configuration not stated)	?	-6	-45	.	93*
CCCCN(C(=O)c1oc2ccc(OCC)cc2c1C)c1c(N)n(CCCC)c(=O)[nH]c1=O	.	3	-13	-3	-2
Cn1c(C(=O)N2CCN(c3ccc([N+](=O)[O-])cc3)CC2)cc2c(=O)[nH]c3ccccc3c21	?	5	-96*	-71*	-1
CCCOc1ccc(CNC(=O)C2CCN(C(=O)N3CCOc4ccccc43)CC2)cc1	1%	28	-19	-8	0
CC(CCc1ccco1)NC(=O)CCc1nnc2ccc(NCc3ccc(Cl)cc3)nn12 (configuration not stated)	-3%	-2	8	-8	-1
O=C(CSc1ccc(Cl)cc1)Nc1ccc(N2CCN(C(=O)c3ccc(Cl)cc3)CC2)cc1	-2%	24	-89*	-133*	-4
COc1ccc(N(Cc2cc3cccc(C)c3[nH]c2=O)S(C)(=O)=O)cc1	11%	3	-82*	-25	2
CCOc1ccccc1CN1CCNC(=O)C1CC(=O)NCCC1=CCCCC1 (configuration not stated)	-7%	2	-109*	21	8
CCOC(=O)N1CCN(S(=O)(=O)N2CCCC(C(=O)NCCCN3CC(C)CC(C)C3)C2)CC1 (configuration not stated)	4%	1	-3	15	0
COc1ccc(C2=Nc3ccc(C)cc3C(c3ccccc3)N2CC(=O)NN)cc1 (configuration not stated)	-9%	11	-190*	-16	2
COc1ccc(NC(=O)C(=O)NCCN2CCN(C(=O)c3ccc(C)cc3)CC2)cc1	-8%	2	-8	51	-1
O=C(c1ccc(N2C(=O)CCC2=O)cc1)N1CCCSC1=Nc1ccccc1	.	.	22	15	.
SMILES	MBNL1 CUG block	TRPV1 potentiator	KCNH2 3.1 block	KCNH2 WT inh	TRPV1 agonist
Cc1ccnc(NC(=O)CNC(=O)c2ccc3ccccc3c2)c1	.	-7	-16	12	8
O=C(Cc1ccccc1)Nc1ccccc1C(=O)Nc1ccccc1	.	-12	-123*	6	?
Fc1ccc(Nc2c3c(nc4ccccc24)CCC3)cc1	-5%	-20	-91*	3	?
COc1ccc(NC(=O)c2cccn(CC=C(C)C)c2=O)cc1	1%	-26	-102*	-3	?
O=C(CSc1nnc(CNc2ccc(F)cc2)o1)N1c2ccccc2Sc2ccccc21	-1%	-1	-4	-2	-1
CC(Cc1ccc(Cl)cc1)N1CCC(n2nccc2NC(=O)C2CCCC2)CC1 (configuration not stated)	-2%	-6	-101*	-21	0
CCOC(=O)c1ccc(Nc2ncnc3c2cnn3C)cc1	5%	2	2	-22	83*
O=C(O)c1ccccc1SC1CC(=O)N(c2cccc3ccccc23)C1=O (configuration not stated)	0%	-1	-23	4	-4
CCOC(=O)N1CCc2c(sc(NC(=O)CN3CCN(C)CC3)c2C(=O)Nc2ccccc2)C1	-6%	-19	-97*	?	?
O=C(Nc1nc2cc3c(cc2s1)OCCO3)c1ccco1	-9%	-14	2	33	?
O=C(Nc1ccccc1N1CCN(C(=O)c2ccccc2)CC1)c1cccc(Cl)c1	-11%	-15	-29	6	?
O=C(c1cc(-c2ccc(Cl)c(Cl)c2)on1)N1CCCC1	-2%	-19	.	.	28
Cc1ccc(NS(=O)(=O)c2ccc(NC(=O)CSc3ccc(Cl)cc3)cc2)c(C)c1	-5%	13	0	-9	2
CC(=O)c1cccc(NC(=O)N2CCCC2C(=O)NC2CCCC2)c1 (configuration not stated)	7%	-2	-2	-14	-2
COCCCNS(=O)(=O)c1ccc2c3c(cccc13)C(=O)S2	?	11	-138*	-132*	-3
CN(CC(=O)NC(c1ccccc1)c1ccccc1)Cc1nc2ccccc2c(=O)[nH]1	3%	-7	?	-81*	14
O=C(CCc1cccc(Cl)c1)N1CCCC(Nc2ccccc2)C1 (configuration not stated)	-6%	-2	-10	-48	84*
COc1ccc(-c2[nH]ncc2CN2CCC(O)(c3ccc(Cl)cc3)CC2)cc1	2%	0	-70*	1	4
COc1ccc(NC(C)=[N+](C)CCNS(=O)(=O)c2ccc(Cl)cc2)cc1Cl	-2%	-3	-2	7	-3
Cc1ccc(N2CCN(C(=O)c3cc(-c4ccc(F)cc4)[nH]c3C)CC2C)cc1 (configuration not stated)	-4%	4	-11	8	9
